Results: PMC7819943, “Rice protein-binding microarrays: a tool to detect cis-acting elements near promoter regions in rice”
In all, about 68,000 sequences were measured (“fluorescence intensity (a.u.)”: median about 9,100, highest 2% from about 16,000 on). Shown is part of a subset that was picked to be rich in the highest values.

Each sequence was assayed against OsWRKY34 (Oryza sativa, UniProt Q0JBA9 1-250) (assay: protein-binding microarray (RPBM); PBS, 2% BSA, 51.3 ng/ul salmon testes DNA, 50 uM zinc acetate, 200 nM TF, 25 C, 1 h; high values mean tight binding). Conditions: protein: recombinant; tags: N-terminal polyhistidine and DsRed monomer fusion (pET32a); label: CyDye5-dUTP incorporated in the synthesized complementary strand; 3' TTTTT single-stranded linker to array surface; dsDNA, one strand shown.
Procedure, shortened: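 A custom Agilent array was converted to double-stranded form by primer extension with Cy5-dUTP and blocked with 2% BSA. Protein at 200 nM in PBS with 2% BSA, salmon testes DNA and 50 µM zinc acetate was applied for 1 h at 25 °C, followed by washing. The proteins were polyhistidine–DsRed N-terminal fusions of transcription factors, expressed in E. coli BL21-CodonPlus and Ni–NTA-purified. The binding signal is per-feature fluorescence intensity (arbitrary units) from an Axon 4000B scanner.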

Chain of OsWRKY34 (Q0JBA9 entry or part of it): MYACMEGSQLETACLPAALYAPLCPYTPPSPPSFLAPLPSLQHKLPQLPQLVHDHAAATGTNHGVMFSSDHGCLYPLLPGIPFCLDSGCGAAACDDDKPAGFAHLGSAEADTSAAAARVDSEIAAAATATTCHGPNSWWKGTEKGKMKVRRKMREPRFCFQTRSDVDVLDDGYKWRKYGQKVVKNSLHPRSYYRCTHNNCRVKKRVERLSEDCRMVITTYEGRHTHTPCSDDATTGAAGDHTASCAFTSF

| Sequence | binding signal |
| --- | --- |
| GGTTTGGGGTGGTTTATTGTACAATAAAGATAAAGTTACCCGGAGTCACCTAGTGCAG | 19000 fluorescence intensity (a.u.) |
| ATGTATTGGTGTTATGCCTTCTGTTTATTTTATTTGCTCCCGGAGTCACCTAGTGCAG | 8730 fluorescence intensity (a.u.) |
| CACACCTCGCCGCTCTTCCCGGCCTCCACCCGCCGCCCTTCGGAGTCACCTAGTGCAG | 8510 fluorescence intensity (a.u.) |
| GCCATGTGACTAGACCGAGCTAGCTCGCTCGATCGATCTCCGGAGTCACCTAGTGCAG | 8510 fluorescence intensity (a.u.) |
| CCGGGTTCCTGTTTTTTCAACGCATGCACACTTTAATCTACGGAGTCACCTAGTGCAG | 9290 fluorescence intensity (a.u.) |
| CCATTGTTTTCTTCTTGTCCTTTTAGAGATGTTGGGTACACGGAGTCACCTAGTGCAG | 8240 fluorescence intensity (a.u.) |
| TCCTTGGGCTTTTTTTCTTGTTCGGGGTTGAGAGGCAATGCGGAGTCACCTAGTGCAG | 18700 fluorescence intensity (a.u.) |
| GGTGTGGGGCCCACCTGCAGCCTCACATCGGCACCAGCTGCGGAGTCACCTAGTGCAG | 18600 fluorescence intensity (a.u.) |
| GCTGTCGTCCCTGCTGTTCTTGGTGTGCTTCTTCACTGTCCGGAGTCACCTAGTGCAG | 13600 fluorescence intensity (a.u.) |
| TGGTGACGATGGTGATGTTCTTGTTGTTGGTTTTTCCTTTCGGAGTCACCTAGTGCAG | 9530 fluorescence intensity (a.u.) |
| GCGCAAACGCTCGAATTTTTGGTTTTGATCCATATGCATACGGAGTCACCTAGTGCAG | 8580 fluorescence intensity (a.u.) |
| TTCTTCGGTGGTGGTGGTGGTGGGATGGAAGAGGAGGAAGCGGAGTCACCTAGTGCAG | 25800 fluorescence intensity (a.u.) |
| TTGTGGCAATGGCGGCGGTGGCGGTGGCGGTTGGGGTGGCCGGAGTCACCTAGTGCAG | 11500 fluorescence intensity (a.u.) |
| ACCTCGGAAAGTACGGGGTTCTCGTCGGCTGGGTGGGTGTCGGAGTCACCTAGTGCAG | 11500 fluorescence intensity (a.u.) |
| GTACTGGCTTGGCTGGGTCGGGCTCGGGCTGGGCCATGAACGGAGTCACCTAGTGCAG | 8340 fluorescence intensity (a.u.) |
| CCGCTCCGTTTTGTGTCGTTTTGTGTATTTTCTCCACTCACGGAGTCACCTAGTGCAG | 17400 fluorescence intensity (a.u.) |
| TTCGTATTTGTTTCCGTATCCGGATTATTCATATTCGTTTCGGAGTCACCTAGTGCAG | 8050 fluorescence intensity (a.u.) |
| CAAACTTCTAATTTTTCCGTCACATCAAATGTTTGGATATCGGAGTCACCTAGTGCAG | 34900 fluorescence intensity (a.u.) |
| CCCTGGTTTCCGTGTCCAATGTTTGACCGTCCGTCTTATTCGGAGTCACCTAGTGCAG | 10200 fluorescence intensity (a.u.) |
| CATATGTATGAGGGTATCTTTGTTTTGGCTTTGGTCCCTTCGGAGTCACCTAGTGCAG | 10200 fluorescence intensity (a.u.) |
| TCGTTTGGTTGGCGGGAGTTTTAAGAGGGATTAGGAGTTTCGGAGTCACCTAGTGCAG | 9020 fluorescence intensity (a.u.) |
| CCGCCGGCCGCCGTCCTCGCCATCTCCGCCGGCCGCCGTCCGGAGTCACCTAGTGCAG | 8440 fluorescence intensity (a.u.) |
| GGGTGGAGCTGAACTGATGGGCCGAACTATGTATGGTTGGCGGAGTCACCTAGTGCAG | 9030 fluorescence intensity (a.u.) |

| Sequence | binding signal |
| --- | --- |
| TATAATTTTGTGCTAATATGCATTTTCCTTGTTTTGTTTACGGAGTCACCTAGTGCAG | 11300 fluorescence intensity (a.u.) |
| AAGTTTTCGCGTCCAACTTTCATCGTTCGTCTTATTTGAACGGAGTCACCTAGTGCAG | 10600 fluorescence intensity (a.u.) |
| TGATGCCGTTGACTTTTTCTCATATGTTTGACCATTCGTCCGGAGTCACCTAGTGCAG | 44800 fluorescence intensity (a.u.) |
| TGGTCTTGCCTCTCGCTTAGCCTTTTTGTTGCCTTGTGCTCGGAGTCACCTAGTGCAG | 12300 fluorescence intensity (a.u.) |
| GAGCTGGGGTGGTGTTTGTTTGTGGGTGTGTTTGTGTGCTCGGAGTCACCTAGTGCAG | 15900 fluorescence intensity (a.u.) |
| GCAGCGCTCGTCTCTCTCTGTCTCTCCACTCTCTTCTCTCCGGAGTCACCTAGTGCAG | 10100 fluorescence intensity (a.u.) |
| GCGGGTGGGTCTAGAGATTTTTTTTATTTGTTAATTGGATCGGAGTCACCTAGTGCAG | 10400 fluorescence intensity (a.u.) |
| TGCCTGTAGTGGCGGTTGGGGATGCGGATAAGGCGAGGGGCGGAGTCACCTAGTGCAG | 14500 fluorescence intensity (a.u.) |
| TTTAACCTAAACCACATGTGAATTTCTTCTTATGTATTCCCGGAGTCACCTAGTGCAG | 8700 fluorescence intensity (a.u.) |
| ACCGTCTCATCTTCTTCTTCCTCCTCCTCTGATCTTCTCCCGGAGTCACCTAGTGCAG | 8220 fluorescence intensity (a.u.) |
| TTACTACTTCACCGTCTCTTTTTCTTCCTCAGCGCACAAACGGAGTCACCTAGTGCAG | 9610 fluorescence intensity (a.u.) |
| AACGATGACGACGTGTGCGCGCTGTTGTTTTTTTGTCCCACGGAGTCACCTAGTGCAG | 19700 fluorescence intensity (a.u.) |
| CTATTTTATAAAATCTTTGTTTATGCATACCAGCTAAATTCGGAGTCACCTAGTGCAG | 8800 fluorescence intensity (a.u.) |
| GCGGAGGAGGTGGTGGTGGTGGAGGAGGAGGAGGCCAAGGCGGAGTCACCTAGTGCAG | 19300 fluorescence intensity (a.u.) |
| CATCAGTACAGGCCCAACTTAAAAATTGCTCGGCCCATTTCGGAGTCACCTAGTGCAG | 8850 fluorescence intensity (a.u.) |
| GGCAATGCTTCACCGTCGCTTGCACCCCTTTCTCATGTGTCGGAGTCACCTAGTGCAG | 9790 fluorescence intensity (a.u.) |
| TAGCTATTGCTCGCTGGCCTACCATTAATTAGTATACTGTCGGAGTCACCTAGTGCAG | 8800 fluorescence intensity (a.u.) |
| TGGCCGCGGCTGCTGCTGAGTGTGGTGGTGGTGGGAGGCACGGAGTCACCTAGTGCAG | 8880 fluorescence intensity (a.u.) |
| ATTCCTTGTTGGTAACTGTACCCAGGGGCGGGTCCAACGTCGGAGTCACCTAGTGCAG | 8270 fluorescence intensity (a.u.) |
| GCCCGTCTTCGTCCAGTTCCTGATCAGGTATGGTCCTTCTCGGAGTCACCTAGTGCAG | 8060 fluorescence intensity (a.u.) |
| TTGCTGTCTTGCGTGTTCATGCTGCCCCGCGGGCGTTGAGCGGAGTCACCTAGTGCAG | 9010 fluorescence intensity (a.u.) |
| CTCTCATGTATATACATTAATTATGTTTTTGTCCCCATTTCGGAGTCACCTAGTGCAG | 9950 fluorescence intensity (a.u.) |
| TTTCATTATACATATAGTTTTACATATTTCACAAAATTTTCGGAGTCACCTAGTGCAG | 8770 fluorescence intensity (a.u.) |
